Test results reported in PubChem BioAssay (NCATS).
Several values for one entry are separate records, joined by “and”; a condition that tells them apart may be missing. Equal values may be shown once.

Tests used:
[1] = qHTS profiling of the MIPE4 collection as inhibitors of Plasmodium falciparum (3D7) proliferation (AID 743344);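 further: scaled between DMSO vehicle wells and 0.29 µM artemisinin as full inhibition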; conditions: P. falciparum 3D7 in erythrocytes, SYBR Green DNA fluorescence, 72 h; at 28.5 µM unless noted
Procedure, shortened: (§1)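 Parasite DNA was quantified by SYBR Green I fluorescence (ex 485, em 535 nm) after overnight lysis in saponin/Triton buffer at room temperature. Cultures at 0.3% parasitemia and 2.5% hematocrit were first exposed to compound for 72 h at 37 C; signals were normalised to artemisinin (0.29 uM) and vehicle wells.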

[2] = qHTS profiling of the MIPE4 collection as inhibitors of Plasmodium falciparum (DD2) proliferation (AID 743345); conditions: P. falciparum Dd2 in erythrocytes, SYBR Green DNA, 72 h; at 28.5 µM unless noted
Procedure, shortened: as §1

Row | SMILES | parasite growth, % of DMSO control [1] | parasite growth remaining, % of DMSO control (lower = more inhibition) [2]
1 | CCn1c(C(=O)N(C2CC2)C2CC2)cc2c3c(ncn3C)c(Nc3cc(C)n(C)n3)nc21 | 9.81% | 12.4%
2 | CC(=O)O[C@]1(C(C)=O)CC[C@@H]2[C@@H]3C[C@H](C)C4=CC(=O)CC[C@]4(C)[C@H]3CC[C@@]21C | 24.9% | 89%
3 | Cc1ccccc1C(C(=O)NC1CCCCC1)N(C(=O)Cn1ccnc1C)c1cccc(F)c1 (stereo not drawn) | 103% | 36.3%
4 | CCc1ccc(C=C2SC(=S)NC2=O)cc1 | 77.1% | 93.8%
5 | COc1ccc(C2Sc3ccccc3N(CCN(C)C)C(=O)C2OC(C)=O)cc1 (stereo not drawn) | 68.8% and 96.6% | 81% and 97.9%
6 | COCCOC(=O)C1=C(C)NC2=C(C(=O)CC(c3ccccc3OC)C2)C1c1cccc(O)c1 (stereo not drawn) | 11.6% | 9.83%
7 | CO[C@H]1C[C@@H]2CC[C@@H](C)[C@@](O)(O2)C(=O)C(=O)N2CCCC[C@@H]2C(=O)O[C@H]([C@H](C)C[C@@H]2CC[C@H](OC(=O)C(C)(CO)CO)[C@H](OC)C2)CC(=O)[C@H](C)C=C(C)[C@@H](O)[C@@H](OC)C(=O)[C@H](C)C[C@H](C)C=CC=CC=C1C | 5.79% | 6.2%
8 | NC(=O)c1ccc2nc(-c3ccc(Oc4ccc(Cl)cc4)cc3)[nH]c2c1 | 48.1% | 76.9%
9 | COc1ccc(-c2coc3cc(O)cc(O)c3c2=O)cc1 | 36.9% | 99.4%
10 | COC(=O)N[C@H](C(=O)N1CCC[C@@H]1c1ncc(-c2ccc(-c3ccc(-c4cnc([C@@H]5CCCN5C(=O)[C@@H](NC(=O)OC)C(C)C)[nH]4)cc3)cc2)[nH]1)C(C)C | 9.52% | 9.13%
11 | NC[C@@H]1O[C@@H](O[C@H]2[C@@H](O)[C@H](O[C@@H]3[C@@H](O)[C@@H](N)C[C@H](N)[C@H]3O[C@H]3O[C@H](CN)[C@@H](O)[C@@H](O)[C@H]3N)O[C@H]2CO)[C@H](N)[C@@H](O)[C@@H]1O | 88% | 92.7%
12 | Cc1ccc(C(=O)Nc2cccc(C(F)(F)F)c2)cc1Nc1nc(-c2cccnc2)nc2c1cnn2C | 7.71% | 12%
13 | CC(C)(C)Cn1c(N)nc2ccc(-c3[nH]c(C(C)(C)C)nc3-c3ccc(F)cc3)nc21 | 11% | 9.48%
14 | CC(=Cc1ccccc1)C=C1SC(=S)N(CC(=O)O)C1=O | 92.1% | 102%
15 | CCC(=O)NC[C@H](Cc1ccc(OCCc2nc(-c3ccccc3)oc2C)cc1)NC(C)=CC(=O)c1ccc(C(F)(F)F)cc1 | 6.82% | 7.84%
16 | COCCCCC(=NOCCN)c1ccc(C(F)(F)F)cc1 | 47.6% | 56.9%
17 | C[C@]12CC[C@@H]3c4ccc(O)cc4CC[C@H]3[C@H]1C[C@@H](O)[C@H]2O | 87% | 91.2%
18 | O=C(Nc1cccc(Br)c1)c1cccc(S(=O)(=O)N2CCCCCC2)c1 | 55.6% | 51.8%
19 | O=C(NC1CCOCC1)c1ccc(-c2cc(-c3cn[nH]c3-c3ccccn3)ccn2)cc1 | 17.3% | 82.7%
20 | COc1cc2c(cc1OC)CN(CCc1ccc(NC(=O)c3cc(OC)c(OC)cc3NC(=O)c3cnc4ccccc4c3)cc1)CC2 | 39.1% | 83.6%
21 | COC(=O)C1=CO[C@@H](O)[C@@H]2C(CO)=CC[C@@H]12 | 83% | 85.9%
22 | O=c1c(-c2ccc(O)cc2)coc2cc(O[C@@H]3O[C@H](CO)[C@H](O)[C@H](O)[C@H]3O)ccc12 | 91.8% | 97.7%
23 | CO[C@H]1C[C@@H]2CC[C@@H](C)[C@@](O)(O2)C(=O)C(=O)N2CCCC[C@@H]2C(=O)O[C@H]([C@H](C)C[C@@H]2CC[C@H](OP(C)(C)=O)[C@H](OC)C2)CC(=O)[C@H](C)C=C(C)[C@@H](O)[C@@H](OC)C(=O)[C@H](C)C[C@H](C)C=CC=CC=C1C | 4.92% | 6.6%
24 | CC1(C)Cc2c(sc(NC(=S)NC(=O)c3ccccc3)c2C(=O)O)CO1 | 90.4% | 100%
25 | CC1(C)O[C@H]2C[C@@H]3[C@H]4CCC5=CC(=O)C=C[C@]5(C)[C@@]4(F)[C@@H](O)C[C@]3(C)[C@]2(C(=O)CO)O1 | 38.4% | 92.5%
26 | NC(=O)[C@@H](CCC(F)(F)F)N(Cc1ccc(-c2ncon2)cc1F)S(=O)(=O)c1ccc(Cl)cc1 | 50.8% | 88.9%
27 | CC(C)(Cc1ccc2ccccc2c1)NC[C@@H](O)COc1cccc(Cl)c1C#N | 89.9% | 98.5%
28 | NS(=O)(=O)c1cccc2c1C(=O)c1cccc(O)c1C2=O | 4.48% | 6.12%
29 | O=c1ccn([C@@H]2O[C@H](CO)[C@H](O)[C@H]2O)c(=O)[nH]1 | 92.2% | 90.5%
